Test results published in PubChem BioAssay (Tox21).
Results filed as inconclusive are left out. The source made the active and inactive calls. Calls follow the shape of the dose curve; as a rule, active = well fitted cell-killing curve with a large enough effect in the repeat runs; inconclusive = weak or mixed curves, or effect the other way; inactive = flat fitted curve, though single readings scatter.

Assay: cAMP Responsive Elements (CRE) small molecule antagonists, cell-based qHTS assay: qHTS cell viability counter screen (AID 2060913); also: nearly all actives have a fitted effect of over 40% in size
Conditions: CRE-bla HEK293T viability, CellTiter-Glo luminescence, 5 h; series mostly up to 92.4 µM; viability change, negative = cytotoxic: at the top concentration
How it was run: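 Viability of NKH477-stimulated (0.25 uM final) CRE-bla HEK293T cells is measured by CellTiter-Glo luminescence following 3 hrs compound exposure at 37 C.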
% is scaled to controls: 0 for no effect and ±100 for the full control effect; potency is read from the fitted curve at half-maximal effect.

| Structure (SMILES) | viability change, negative = cytotoxic | Potency |
| --- | --- | --- |
| CC(C)C(O)C(C)(C)CO (stereo not given) | -0.179% (inactive) |  |
| COC(=O)Nc1nc2ccc(C(=O)c3ccccc3)cc2[nH]1 | -2.16% [at 42.5 µM] (inactive) |  |
| CCCCCCCCCCCCCC[P+](CCCC)(CCCC)CCCC (tested in a mixture with another compound) |  | 2450 nM (active) |
| CCc1oc2ccccc2c1C(=O)c1cc(Br)c(O)c(Br)c1 | -7.47% [at 42.5 µM] (inactive) |  |
| CCn1cc(C(=O)O)c(=O)c2cnc(N3CCNCC3)nc21 | -3.84% [at 42.5 µM] (inactive) |  |
| CCOC(=O)c1ccc(C)cc1 | 5.97% (inactive) |  |
| C1CCCCCCCCCCC1 | 3.07% [at 18.9 µM] (inactive) |  |
| CC(=O)CCc1ccc(OC(C)=O)cc1 | 0.994% (inactive) |  |
| C[C@H]1O[C@@H](n2cc(F)c(=O)[nH]c2=O)[C@H](O)[C@@H]1O | 10.6% [at 42.5 µM] (inactive) |  |
| CCCCCCCCOc1ccc(C(=O)O)cc1 | 0.446% (inactive) |  |
| CCCCCCCCCOC(C)=O | 2.76% (inactive) |  |
| CCCCCCCCCCCBr | 4.23% [at 42.5 µM] (inactive) |  |
| CC(=O)OC(C)C[N+](C)(C)C (stereo not given) | 1.45% [at 42.5 µM] (inactive) |  |
| CC(C)=CCC/C(C)=C\C#N | 3.46% (inactive) |  |
| O=C(O)CCCCCCCCC(=O)O |  | inactive |
| Cc1c(-c2ccccc2)oc2c(C(=O)OCCN3CCCCC3)cccc2c1=O | -4.77% [at 42.5 µM] (inactive) |  |
| COc1c(N2C[C@@H]3CCCN[C@@H]3C2)c(F)cc2c(=O)c(C(=O)O)cn(C3CC3)c12 | -0.217% [at 42.5 µM] (inactive) |  |
| CCC1COC(=O)O1 (stereo not given) | 4.9% (inactive) |  |
| Clc1cccnc1 | 14.6% (inactive) |  |
| Nc1ccc2c(c1)CN1C(=O)c3ccccc3C1=N2 | -16.9% [at 18.9 µM] (inactive) |  |
